Results as given in PubChem BioAssay (NCATS).
Where “and” joins values, the source holds several entries; their conditions need not be identical. Equal entries are not always repeated. Results filed as inconclusive are left out. Calls of active or inactive are those of the source. Unless noted, calls come from the whole dose curve; as a rule, active = well fitted curve in the direction sought with a large enough effect; inconclusive = small, poorly fitted or top-dose-only effect, or another doubt; inactive = no such curve, though single readings can be large; an effect the other way counts as inactive or inconclusive.

Key:
[1] = Cell Viability - Hek293 (AID 427;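 active = compounds whose dose-response curve shows a full or clear partial loss of cell viability, called from curve shape rather than a numeric limit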;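 note: potency is the fitted concentration of half-maximal effect; cells exposed to compound for 40 hours at 37 °C before reading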); details: qHTS
Procedure, shortened: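 Luminescent ATP read-out (CellTiter-Glo, 20 min RT) after 40 hr compound exposure at 37 °C in complete medium. Signal normalized to DMSO (basal) and 100 uM tamoxifen (100% inhibition); concentration-response fitted with the standard Hill equation to give AC50.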

[2] = Cellular Toxicity (caspase-3) Jurkat (AID 655); details: Jurkat caspase-3 activation, luminescence; caspase-3 activation: at 92.2 µM (top of the series), DMSO = 0%, tamoxifen = 100%;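 note: cells exposed to compound for 16 h at 37 °C before reading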
Procedure, shortened: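 Luminescent caspase-3/7 readout (aminoluciferin substrate cleavage) in human T-cell leukemia Jurkat cells after 16 hr compound exposure. Concentration-response normalized to DMSO and 100 uM tamoxifen; AC50 by standard Hill equation.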

[3] = Cellular Toxicity (caspase-3) BJ (AID 658);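 note: cells exposed to compound for 16 hours; 0% = DMSO basal and 100% = 10 µM staurosporine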
Procedure, shortened: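 qHTS, BJ fibroblasts, 1000 cells/well; 5 hr preincubation, 16 hr compound, 37 °C; Caspase-Glo 3/7 reagent, 1 hr RT; luminescence. DMSO = 0%, 10 uM staurosporine = 100%. Hill-equation AC50.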

[4] = MultiTox-Fluor Cytotoxicity Assay - LYMP1-002 - Live Cells (AID 955);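 note: cells exposed to compound for 16 hours; % is set by controls: 0 for no effect and ±100 for the full control effect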
Procedure, shortened: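 In this qHTS viability format, lymphoblastoid cells (LYMP1-002, human) received compound for 16 hr at 37 C. Fluorogenic GF-AFC cleavage by viable cells was detected at 405/510 nm after 1 h at room temperature.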

[5] = MultiTox-Fluor Cytotoxicity Assay - LYMP1-003 - Dead Cells (AID 961);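 note: 0% = DMSO and 100% = tetraoctylammonium bromide; nearly all actives have a fitted effect of over 70% in size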
Procedure, shortened: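 Human lymphoblastoid LYMP1-003 cells (2500/well) were treated with compounds for 16 hr at 37 C in complete medium. Dead-cell protease release was read by bis-AAF-R110 fluorescence (Ex/Em 485/520). AC50 came from Hill fits, normalized to DMSO and 15 uM tetraoctylammonium bromide.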

[6] = MultiTox-Fluor Cytotoxicity Assay - LYMP1-003 - Live Cells (AID 962);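 note: cells exposed to compound for 16 hours at 37 °C; 0% = DMSO only and full loss = 92 µM tetraoctylammonium bromide; cytotoxic hits lower the live-cell protease signal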
Procedure, shortened: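 Human lymphoblastoid line LYMP1-003 in complete culture medium, treated 16 hr with titrated compounds. Viable cells quantified via cell-permeant GF-AFC substrate fluorescence; AC50 derived by Hill fitting.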

[7] = Cell Viability - LYMP1-003 - Assay at 24 hr (AID 963);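 note: plate controls were DMSO only for no effect and tetraoctylammonium bromide positive control for full effect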
Procedure, shortened: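 The lymphoblastoid line was treated with titrated compounds for 24 hours, and viable cell number estimated from luciferase-based ATP luminescence.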

[8] = Cell Viability - LYMP1-003 - Assay at 40 hr (AID 964); note: % is set by controls: 0 for no effect and ±100 for the full control effect; nearly all actives have a fitted effect of over 60% in size
Procedure, shortened: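 Acute toxicity is scored as a concentration-dependent loss of intracellular ATP in LYMP1-003 cells (2500/well, complete medium) after 40 hr at 37 C, measured by CellTiter-Glo luminescence; AC50 values derive from standard Hill modelling.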

[9] = Cell Viability - LYMP2-003 (AID 965);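 note: cells exposed to compounds for 24 h before reading; 0% = DMSO only and full effect = 92 µM tetraoctylammonium bromide; nearly all actives have a fitted effect of over 50% in size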
Procedure, shortened: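 CellTiter-Glo luminescence (cellular ATP) after 24 h compound exposure at 37 C in complete medium; 2500 cells/well, 5 h settling beforehand. Concentration-response fitted to standard Hill equation for AC50. Tetraoctylammonium bromide served as positive control.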

[10] = Cell Viability - LYMP2-017 (AID 972);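 note: cells exposed to compound for 24 hours at 37 °C; % is set by controls: 0 for no effect and ±100 for the full control effect; nearly all actives have a fitted effect of over 55% in size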
Procedure, shortened: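 In this qHTS format, lymphoblastoid cells in complete medium receive test compound for a day at 37 C before ATP content is quantified by luciferase luminescence. Reported AC50 figures come from standard Hill-equation curve fitting.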

[11] = Cell Viability - LYMP2-007 (AID 979);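 note: cells exposed to compound for 24 h before reading; 0% = DMSO only and the negative end = 92 µM tetraoctylammonium bromide; nearly all actives have a fitted effect of over 60% in size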
Procedure, shortened: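 Measured via luciferase-based ATP quantitation: lymphoblastoid cells, 24 hr compound exposure at 37 C, AC50 from Hill fits.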

[12] = Cell Viability - LYMP2-008 (AID 980); note: % is set by controls: 0 for no effect and ±100 for the full control effect; nearly all actives have a fitted effect of over 60% in size
Procedure, shortened: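 Measured: ATP-dependent luminescence, proportional to viable cell number, in human lymphoblastoid cells treated 24 hr with compound in complete culture medium. Values are AC50s from Hill-equation modelling of qHTS titrations.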

[13] = Cell Viability - LYMP1-002 - Assay at 40 hr (AID 994);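 note: 0% = DMSO only and full inhibition = 92 µM tetraoctylammonium bromide; nearly all actives have a fitted effect of over 60% in size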
Procedure, shortened: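 Concentration-dependent ATP loss after 40 hr treatment at 37 C defined toxicity; AC50 values were obtained by fitting the standard Hill equation.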

[14] = qHTS assay for small molecule agonists of retinoid X receptor alpha signaling (AID 588544; calls by dose curve;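 for activation: 0% = DMSO basal wells and 100% = reference agonist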); details: HEK293T RXRa-UAS-bla, beta-lactamase reporter, 18 h; 530 nm emission
[15] = molecular target: Retinoic acid receptor RXR-alpha (Homo sapiens) (UniProt P19793); experiment: as above
Chain of Retinoic acid receptor RXR-alpha (Homo sapiens) (P19793 whole entry, looked up): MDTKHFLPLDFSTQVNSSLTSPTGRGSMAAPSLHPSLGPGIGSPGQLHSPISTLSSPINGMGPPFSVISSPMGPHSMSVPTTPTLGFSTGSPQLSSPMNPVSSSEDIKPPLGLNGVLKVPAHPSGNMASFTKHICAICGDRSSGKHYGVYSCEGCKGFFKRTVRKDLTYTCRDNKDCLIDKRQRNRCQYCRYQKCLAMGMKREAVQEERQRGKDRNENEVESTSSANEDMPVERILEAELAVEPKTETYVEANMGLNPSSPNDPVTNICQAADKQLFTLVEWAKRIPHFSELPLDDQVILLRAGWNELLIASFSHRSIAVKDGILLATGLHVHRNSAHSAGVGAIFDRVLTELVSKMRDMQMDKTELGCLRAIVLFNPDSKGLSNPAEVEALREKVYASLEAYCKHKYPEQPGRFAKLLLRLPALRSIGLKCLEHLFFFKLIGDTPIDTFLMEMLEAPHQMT

BrCCc1ccccc1
1.56%: max response [14]
inactive: Potency [1] > 92 µM | caspase-3 activation [2] 1.89% | outcome [3] | outcome [4] | Potency [5] | outcome [6] | outcome [7] | Potency [8] | Potency [9] | Potency [10] | Potency [11] | Potency [12] | Potency [13] | outcome [15]

CCC#N
inactive: Potency [1] > 92 µM | caspase-3 activation [2] -0.741% | outcome [3] | outcome [4] | Potency [5] | outcome [6] | outcome [7] | Potency [8] | Potency [9] | Potency [10] | Potency [11] | Potency [12] | Potency [13] | outcome [15]
3.48%: max response [14]

Cc1ccc(N)cc1N
-4.9% and 16.6%: max response [14]
inactive: Potency [1] > 92 µM | caspase-3 activation [2] -0.424% | outcome [3] | outcome [4] | Potency [5] | outcome [6] | outcome [7] | Potency [8] | Potency [9] | Potency [10] | Potency [11] | Potency [12] | Potency [13] | outcome [15]

Cc1cc(-c2cc(C)c(N)c(C)c2)cc(C)c1N
-7.36%: max response [14]
inactive: Potency [1] > 92 µM | caspase-3 activation [2] 1.01% | outcome [3] | outcome [4] | Potency [5] | outcome [6] | outcome [7] | Potency [8] | Potency [9] | Potency [10] | Potency [11] | Potency [12] | Potency [13] | outcome [15]

O=C(O)C(Cl)Br (stereo not given)
inactive: Potency [1] > 92 µM | caspase-3 activation [2] -0.427% | outcome [3] | outcome [4] | Potency [5] | outcome [6] | outcome [7] | Potency [8] | Potency [9] | Potency [10] | Potency [11] | Potency [12] | Potency [13] | outcome [15]
-0.567%: max response [14]

CCCBr
-13.5%: max response [14]
inactive: Potency [1] > 92 µM | caspase-3 activation [2] 0.185% | outcome [3] | outcome [4] | Potency [5] | outcome [6] | outcome [7] | Potency [8] | Potency [9] | Potency [10] | Potency [11] | Potency [12] | Potency [13] | outcome [15]

BrC(Br)Br
0.74%: max response [14]
inactive: Potency [1] > 92 µM | caspase-3 activation [2] -0.161% | outcome [3] | outcome [4] | Potency [5] | outcome [6] | outcome [7] | Potency [8] | Potency [9] | Potency [10] | Potency [11] | Potency [12] | Potency [13] | outcome [15]

CC(=O)CCC(C)=O
inactive: Potency [1] > 92 µM | caspase-3 activation [2] 0.378% | outcome [3] | outcome [4] | Potency [5] | outcome [6] | outcome [7] | Potency [8] | Potency [9] | Potency [10] | Potency [11] | Potency [12] | Potency [13] | outcome [15]
0.0938%: max response [14]

Nc1ccc2ccccc2c1
-8.86%: max response [14]
inactive: Potency [1] > 92 µM | caspase-3 activation [2] 1.77% | outcome [3] | outcome [4] | Potency [5] | outcome [6] | outcome [7] | Potency [8] | Potency [9] | Potency [10] | Potency [11] | Potency [12] | Potency [13] | outcome [15]

CCOC(=O)CBr
8.56%: max response [14]
inactive: Potency [1] > 92 µM | caspase-3 activation [2] 1.06% | outcome [3] | outcome [4] | Potency [5] | outcome [6] | outcome [7] | Potency [8] | Potency [9] | Potency [10] | Potency [11] | Potency [12] | Potency [13] | outcome [15]

C=CC(=O)OC
inactive: Potency [1] > 92 µM | caspase-3 activation [2] 0.227% | outcome [3] | outcome [4] | Potency [5] | outcome [6] | outcome [7] | Potency [8] | Potency [9] | Potency [10] | Potency [11] | Potency [12] | Potency [13] | outcome [15]
-10.9%: max response [14]

CC12CC1(C)C(=O)N(c1cc(Cl)cc(Cl)c1)C2=O (stereo not given)
-5.02% and -2.83%: max response [14]
inactive: Potency [1] > 92 µM | caspase-3 activation [2] -1.16% | outcome [3] | outcome [4] | Potency [5] | outcome [6] | outcome [7] | Potency [8] | Potency [9] | Potency [10] | Potency [11] | Potency [12] | Potency [13] | outcome [15]

Cc1ccc(OP(=O)(Oc2ccc(C)cc2)Oc2ccc(C)cc2)cc1
-17.7%: max response [14]
inactive: Potency [1] > 92 µM | caspase-3 activation [2] 1.7% | outcome [3] | outcome [4] | Potency [5] | outcome [6] | outcome [7] | Potency [8] | Potency [9] | Potency [10] | Potency [11] | Potency [12] | Potency [13] | outcome [15]
